Compound activity: PubChem BioAssay, National Center for Advancing Translational Sciences (NCATS)
The list is not random: actives were taken first. Their share in the collection is about 19%.
TDP1 cell CPT: growth inhibition of DT40 Tdp1-/-;hTDP1 cells with camptothecin (screen for TDP1 inhibitors) | chicken DT40 Tdp1-/-;hTDP1 cells + 20 nM CPT, ATP luminescence, 48 h | Potency, µM (top dose mostly 46.2 µM), for the others: top-dose activity change, negative = growth inhibition, actives largely listed as inhibitors | 420,000 tested, 12% active; further: potency means the concentration at half of the fitted maximal effect; nearly all actives have a fitted effect of over 55% in size
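Chicken DT40 Tdp1-/- cells stably complemented with human TDP1 were seeded at 400 cells/well in medium containing 20 nM camptothecin, exposed to pin-transferred compounds, and grown at 37 °C for at least 48 hr. Viability was read as ATP luminescence.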
HT1080-NT tox: kills 2HG-producing HT-1080-NT fibrosarcoma cells; HT-1080-NT fibrosarcoma viability, CellTiter-Glo ATP luminescence, 48 h; Potency, µM (highest dose often 46.1 µM), for inactives: top-dose activity, negative = less viability, hits mostly cytotoxic; 360,000 tested, 1.6% active; AID 686970;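 further: NT is the 2HG producing partner of a matched IDH1 knockdown line; potency means the concentration at half of the fitted maximal effect; 0% = DMSO-treated cells and -100% = media-only wells without cells; nearly all actives have a fitted effect of over 55% in size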
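A 48-hour cytotoxicity screen used HT-1080-NT cells plated 2 hours before compound delivery. ATP-based CellTiter-Glo luminescence measured viability, normalized to DMSO and no-cell controls.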
IL1B secr inh: inflammasome signaling inhibition, IL-1 beta readout | THP-1 LPS/ATP IL-1B secretion, AlphaLISA, 16 h; hits give low values | activity change, % at 57.5 µM | 360,000 tested, 4.7% active; in the data active means activity change below about -50%; inconclusive means mostly about -30% to -49%
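THP-1 cells pretreated 1 hr with compounds (up to 57.5 uM final), then stimulated with LPS (250 ng/mL final) plus ATP (1.25 mM final); secreted IL-1B measured by AlphaLISA after 16 hr, decreased signal indicating inhibition.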
HT1080 IDH1KD tx: HT-1080 IDH1 knockdown cell toxicity (counter line). HT-1080 IDH1 knockdown viability, ATP luminescence, 48 h. Potency, µM (top dose mostly 46.1 µM), inactives show at the highest dose activity, negative = toxicity, usual class: cytotoxic. 360,000 tested, 2% active;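 further: potency means the concentration at half of the fitted maximal effect; 0% = DMSO wells and -100% = cell-free medium wells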
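Assay cells: HT-1080 with IDH1 knockdown, 750 per well, RPMI/5% FBS. Exposure: 48 h at 37 °C following 2 h pre-incubation. Read: CellTiter-Glo luminescence; fitted concentration-response, curve class assigned.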
TDP1 cell noCPT: qHTS for Inhibitors of human tyrosyl-DNA phosphodiesterase 1 (TDP1): qHTS in cells in absence of CPT | DT40 Tdp1-/- hTDP1 cells, no CPT, ATP luminescence, 48 h | Potency, µM (highest dose often 46.2 µM), without a hit: at the highest dose activity change, negative = growth inhibition, usual class: inhibitors | 420,000 tested, 15% active; further: potency means the concentration at half of the fitted maximal effect; nearly all actives have a fitted effect of over 55% in size
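Growth of hTDP1-complemented DT40 Tdp1-knockout cells is measured by ATP luminescence after at least 48 hr compound exposure at 37 °C, with DMSO substituting for the 20 nM CPT used in the parallel screen.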
* hit, by the source's call; ? = inconclusive; . = not tested or not shown. Unless noted, the call rests on the fitted dose curve; in most records, active means well fitted curve in the direction sought with a large enough effect; inconclusive means small, poorly fitted or top-dose-only effect, or another doubt; inactive means no such curve, though single readings can be large; an effect the other way counts as inactive or inconclusive. Unless noted, on the % scale 0 is the no-effect control and ±100 the full control effect.

SMILES | TDP1 cell CPT | HT1080-NT tox | IL1B secr inh | HT1080 IDH1KD tx | TDP1 cell noCPT
NC(=O)c1c(NC(=O)COC(=O)c2ccc(S(=O)(=O)Nc3ccccc3)cc2)sc2c1CCCC2 | ? | ? | -4 | ? | -26%
COc1cccc(-c2nc(-c3ccc(NC(=O)c4ccncc4)cc3)no2)c1 | 9.2µM* | 10% | 34 | 5% | 10µM*
O=C(NC1CCN(S(=O)(=O)c2cccc([N+](=O)[O-])c2)CC1)C1CCCCC1 | 7% | 23% | 16 | 17% | -11%
COc1ccc2[nH]c(CN3CCC(n4nccc4NC(=O)C4CC4)CC3)c(C)c2c1 | -3% | 2% | -10 | -4% | -15%
COc1ccc2c(c1)[C@H]1[C@H](CO2)[C@H](c2ccccc2)[C@]2(C)C(=O)Nc3cc(OC)c(OC)cc3C(=O)N12 | ? | -8% | -5 | ? | 21µM*
COc1ccc(CCNC(=O)Nc2cc(F)c(F)cc2Cl)cc1OC | 23µM* | -13% | 17 | -1% | 8.2µM*
N#Cc1nc(COc2ccccc2Cl)oc1NCCc1ccccc1 | ? | . | . | . | 16µM*
O=C(NCc1ccc(F)c(F)c1)c1ccc(-c2ccc(F)c(F)c2)c2ccoc12 | 18µM* | -24% | ? | -12% | 21µM*
COc1ccccc1CNC(=O)c1c(N)n(CCCN2CCOCC2)c2nc3ccccc3nc12 | ? | 7% | ? | -3% | ?
CSc1nnc(-c2ccco2)n1-c1ccccc1 | 18µM* | 8% | 5 | 16% | ?
COc1ccc(OC)c(CNc2ccc([N+](=O)[O-])cc2C)c1 | 6% | -6% | -69* | -4% | 0%
Cc1c(Br)cccc1NC(=O)C1(C)CCN1CCc1ccccc1 (stereo not given) | ? | -3% | 7 | -11% | ?
COc1ccccc1CNC(=O)COC(=O)c1ccc(-n2cnnn2)cc1 | -5% | -1% | 4 | -2% | -17%
Fc1ccc(-c2csc(Nc3ccccn3)n2)cc1 | 16µM* | 0% | 12 | -26% | ?
Cc1ccccc1C(=O)Nc1ccccc1C(=O)NCc1ccccc1 | ? | -3% | -12 | -1% | 18µM*
COc1cccc(CCNC(=O)c2ccc(Cn3c(SCc4ccccc4)nc4cccnc43)cc2)c1 | ? | . | . | . | 21µM*
CCC(CC)C(=O)N(C)c1c(C)nc2c(OCCC3CCCCC3)cccn12 | 7.3µM* | -12% | ? | -21% | 5.2µM*
COCCn1c(C)cc(C(=O)CSc2ncn[nH]2)c1C | 2% | 2% | 18 | -1% | -2%
CCn1c(-c2ccco2)nc2ccccc21 | -11% | 15% | 39 | 12% | ?
Cc1ccc(C(=O)N2c3ccccc3Sc3ccccc32)cc1 | -2% | 1% | 36 | 5% | 7%
CCOC(=O)c1cccc(NC(=O)C2CCCO2)c1 (stereo not given) | -5% | 7% | -16 | 13% | 5%
CCOC(=O)N1CCC(NC(=O)c2ccc3c(c2)N=C(C)c2c(C)ccc(C)c2S3)CC1 | 2.1µM* | 2.1µM* | 14 | 2.3µM* | 1.2µM*
Cc1cccc(C(=O)Nc2ccc(NC(=O)CN3CCOCC3)cc2)c1 | -3% | 20% | -4 | 12% | -1%
CCNc1ncc2nc(C)c(=O)n(C)c2n1 | -1% | . | . | . | -1%
CC1CC(C)CN(c2cc(N(C)CCO)c([N+](=O)[O-])c3nonc23)C1 (stereo not given) | 1% | -4% | -11 | 3% | ?
SMILES | TDP1 cell CPT | HT1080-NT tox | IL1B secr inh | HT1080 IDH1KD tx | TDP1 cell noCPT
Cc1ccc2c(c1)C(=O)C(=O)N2CCCOc1ccccc1C | 3.3µM* | ? | ? | -29% | 2.9µM*
COc1ccc(CNC(=O)c2ccc(N3CCC4(CC3)CC(c3ccc(Cl)cc3)=NO4)c([N+](=O)[O-])c2)cc1 | ? | -4% | -10 | 0% | 0.92µM*
O=C(NCc1ccncc1)c1cnn(-c2ncc3c(n2)-c2ccccc2CC3)c1C1CC1 | 10% | . | . | . | -8%
Cc1[nH]n(-c2ccc([N+](=O)[O-])cc2)c(=O)c1C=NCCN1CCN(C(=O)c2cccc(F)c2)CC1 | 15µM* | 18µM* | 12 | 16µM* | 9.2µM*
N#Cc1cccnc1N1CCN(C(=O)c2cccc3c2C(=O)c2ccc(-c4ccc(Cl)c(C(F)(F)F)c4)cc2S3(=O)=O)CC1 | ? | 9% | 11 | 1% | -23%
COc1ccc(/C=N/NC(=O)C(=O)N2CCCCCC2)cc1O | 0% | 1% | -11 | 13% | -4%
COc1ccc(C)cc1S(=O)(=O)NCc1cccs1 | 6% | 0% | -11 | -4% | 10%
Cc1cccc2cc3c(nc12)SC(=NCC1CCCO1)N(Cc1ccco1)C3 (stereo not given) | ? | 5.8µM* | -100* | 10µM* | 23µM*
Cc1cccc(C(=O)Oc2cccc3c(O)cccc23)c1 | -25% | -10% | 12 | -4% | -11%
CCOC(=O)[C@@H]1[C@H]2COc3ccc(Br)cc3[C@@H]2N2C(=O)N(c3ccc(Cl)cc3)C(=O)[C@]12C | -4% | -11% | -6 | -17% | ?
COc1cccc(/C=N/NC(=O)C(=O)NCc2ccco2)c1O | 7.3µM* | 8.9µM* | 113 | 7.1µM* | 21µM*
O=C(NC1CCN(Cc2ccccc2)CC1)c1cccc(NS(=O)(=O)c2ccc(Br)cc2)c1 | 18µM* | -17% | ? | -12% | ?
N#Cc1ncn(C2OC(CO)C(O)C2O)c1N (stereo not given) | 5.8µM* | -1% | -6 | -2% | 5.8µM*
CCOc1cc(/C=C(\C#N)C(=O)Nc2cccc(C(=O)O)c2)ccc1OCc1ccc(Br)cc1 | ? | -5% | -3 | -5% | 29µM*
CCOc1ccc(-c2csc(NC(=O)c3cccc(N4C(=O)CCC4=O)c3)n2)cc1 | ? | 11% | 1 | 9% | -24%
COc1ccc(OCCCC(=O)Nc2cccc(SC)c2)cc1 | -3% | -2% | 0 | 1% | -19%
CCOC(=O)C1(CCOc2ccccc2)CCN(Cc2cnc(C)[nH]2)CC1 | 2% | -11% | -94* | -11% | ?
N#C/C(C(N)=O)=C1/SC=C(c2ccccc2)N1c1ccccc1 | ? | 0% | -7 | ? | 18µM*
